This is a sample that favours compounds with a hit; in the whole collection about 8.7% have one here.
Smad3 FoxH1 inh = Smad3 (human) transcription factor binding inhibition; TR-FRET Smad3/Dy647-FoxH1 peptide binding, europium anti-His; AID 630; inhibition, % at 25 µM; hit rate 0.29% among 88,000; P84022;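 active = compounds that reduce the energy-transfer binding signal between the protein and its labelled peptide by more than half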;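 note: 0% = Smad3 plus labelled peptide maximal FRET and 100% = peptide-only background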
PostGolgi yeast = growth inhibition of a yeast mutant, post-Golgi transport screen. AID 739. inhibition, % at 10 µM. hit rate 0.9% among 98,000. post-Golgi transport phenotypic cell assay;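 note: yeast cells grown in 1536-well plates; yeast grown about 18 h at 30C before absorbance read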
hDAT+cocaine = changed human dopamine transporter uptake under cocaine IC80. LLC-PK1 hDAT cells, [14C]-dopamine uptake with cocaine IC80; actives deviate in either direction. AID 449768. hit rate 1.3% among 110,000. B-score at 10 µM. Q01959;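 active = Z score or B-score, a plate-position-corrected score, falls beyond the plate's 99.7% confidence bounds, in either direction; inactive = both scores lie inside the 99.7% bounds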;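 note: scored against the spread of the other compound wells on the same plate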
Cav32 inh = inhibitors of human Cav3.2 T-type calcium channel | Cav3.2-expressing cells, Fluo-4 calcium fluorescence FDSS; stronger effect = lower value | hit rate 4% among 100,000 | O95180 | B-score at 10 µM | AID 449739;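 active = single-dose well whose peak fluorescence ratio is a statistical outlier from its plate by either plate-standardised score or position-corrected B-score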
TNAP act DEA = activates human TNAP at intermediate phosphate acceptor concentration; 64,000 tested, under 10 active; purified TNAP, CDP-star luminescence, 100 mM DEA, 30 min; stronger effect = higher value; scale: 0 levamisole-inhibited, 1 vehicle-only enzyme; activation factor at 20 µM; AID 813;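 active = activation factor of at least 2 at 20 µM, relative to controls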
PostGolgi ctrl = growth of the yeast control strain, post-Golgi counter-screen; efflux-deficient yeast background strain, growth absorbance A615, 16 h; inhibition, % at 10 µM; hit rate 5% among 98,000
Starred values were filed as active, the others as inactive. Cut-off read from the data, not from the text of the source, unless noted: active = inhibition above about 30%; inactive = the rest.

CC(CN1CCOCC1)OC(=O)c1cccs1 (configuration not stated) was read as Smad3 FoxH1 inh 9.2, PostGolgi yeast 1.4, hDAT+cocaine 0.225, Cav32 inh -0.00941 and PostGolgi ctrl 2.1.
For O=C(CCn1c(=O)sc2ccccc21)NCc1ccco1 the results were Smad3 FoxH1 inh 5.3, hDAT+cocaine -0.253 and Cav32 inh 0.2.
For COc1ccc(C2=NOC(C(=O)NCc3cccs3)C2)cc1 (configuration not stated) the results were Smad3 FoxH1 inh 3.6, PostGolgi yeast 20.4, hDAT+cocaine -0.843, Cav32 inh -0.0359 and PostGolgi ctrl -0.6.
`COc1ccc(NC(=O)N(C2CCCCC2)C(C)c2cccnc2)c(OC)c1` (configuration not stated) gave Smad3 FoxH1 inh 1.6, PostGolgi yeast 80.5*, hDAT+cocaine 1.26, Cav32 inh -0.562, TNAP act DEA 0.9 and PostGolgi ctrl 27.6.
`C/C=C/C=C/C(=O)N1CC[C@]23c4ccccc4N[C@H]4N(C)c5cccc6c5[C@]42CCN([C@H]6C2OC2(C)C)[C@H]13` (some centres not stated) gave hDAT+cocaine -0.432 and Cav32 inh -4.45*.
`COc1cc(C)c(C(=O)Oc2cc(C)c(C(=O)O)c(O)c2)c(O)c1` gave hDAT+cocaine 0.00661 and Cav32 inh -4.77*.
For O=C1C(C=Nc2ccccc2O)=C(O)c2ccccc21 the results were Smad3 FoxH1 inh 6.1, PostGolgi yeast -3.0, hDAT+cocaine -0.502, Cav32 inh -0.168, TNAP act DEA 0.9 and PostGolgi ctrl 3.2.
For Cc1cc2c(c(=O)o1)C(Cc1ccccc1)C(C#N)=C(N)O2 (configuration not stated) the results were Smad3 FoxH1 inh -3.0, PostGolgi yeast 0.0, hDAT+cocaine -0.93, Cav32 inh 0.431, TNAP act DEA 0.9 and PostGolgi ctrl 9.2.
For CC1CCN(S(=O)(=O)c2ccc(NC(=O)CN3CCN(c4ccccc4)CC3)cc2)CC1 the results were Smad3 FoxH1 inh 4.5, PostGolgi yeast -7.5, hDAT+cocaine 0.392, Cav32 inh -0.374, TNAP act DEA 1 and PostGolgi ctrl 2.0.
Screening CCN(CC)c1ccc(NC(=O)Nc2cccc(C(C)=O)c2)cc1 returned Smad3 FoxH1 inh 25.9, PostGolgi yeast 0.0, hDAT+cocaine 0.462, Cav32 inh 1.72, TNAP act DEA 0.9 and PostGolgi ctrl 9.4.
CCOc1cc(S(=O)(=O)n2cc(-c3ccc(F)cc3)c(N)n2)cc(OCC)c1OCC was read as Smad3 FoxH1 inh 7.3, PostGolgi yeast 4.2, hDAT+cocaine 0.771, Cav32 inh -5.49*, TNAP act DEA 0.8 and PostGolgi ctrl 7.9.
CN(CCOc1ccccc1)c1ccc(S(=O)(=O)N2CCCCC2)cn1 was read as Smad3 FoxH1 inh 3.6, PostGolgi yeast -2.2, hDAT+cocaine -0.0233, Cav32 inh -7.6* and PostGolgi ctrl 12.7.
`COc1ccc(C(=O)NCC(c2cccnc2)N2CCN(c3ccc(F)cc3)CC2)cc1OC` (configuration not stated) gave PostGolgi yeast -1.6, hDAT+cocaine 0.0551, Cav32 inh -0.144, TNAP act DEA 1 and PostGolgi ctrl -0.6.
Screening O=C(/C=C/c1c(Cl)cccc1Cl)Nc1ccncc1 returned PostGolgi yeast 51.5*, hDAT+cocaine 0.0758, Cav32 inh -0.213 and PostGolgi ctrl 92.0*.
For COc1cccc(N2CCN(c3ncnc4c3[nH]c3ccccc34)CC2C)c1 (configuration not stated) the results were PostGolgi yeast 6.9, hDAT+cocaine -0.841, Cav32 inh -5.89*, TNAP act DEA 1 and PostGolgi ctrl 44.4*.
COc1cc(NC(=O)CN2CCN(c3ccccc3F)CC2)cc(OC)c1 was read as Smad3 FoxH1 inh 5.0, PostGolgi yeast 2.0, hDAT+cocaine 0.874, TNAP act DEA 1 and PostGolgi ctrl 2.8.
`CCOc1ccc(OCC)c(NC(=O)CCS(=O)(=O)c2ccc(Br)s2)c1` gave Smad3 FoxH1 inh 9.3, PostGolgi yeast 6.8, hDAT+cocaine -0.934, Cav32 inh -0.072 and PostGolgi ctrl 11.8.
O=C(NC1CCCc2ccccc21)c1cccc(S(=O)(=O)N2CCN(c3ccccc3)CC2)c1 (configuration not stated) was read as PostGolgi yeast 10.5, hDAT+cocaine 0.179, Cav32 inh -10.3* and PostGolgi ctrl 8.7.
Screening COc1ccccc1NC(=O)NCCN1C(=O)C2C3C=CC(C3)C2C1=O (configuration not stated) returned Smad3 FoxH1 inh 13.5, PostGolgi yeast -7.0, hDAT+cocaine -1.11, Cav32 inh 0.291, TNAP act DEA 0.9 and PostGolgi ctrl 42.0*.

Screening data (PubChem BioAssay)
